Assay outcomes: PubChem BioAssay, National Center for Advancing Translational Sciences (NCATS)
ELG1 genotoxic = induces genotoxicity in HEK293T cells with luciferase-tagged ELG1 | HEK293T ELG1-luciferase reporter, luminescence, 16 h | 330,000 tested, 1.3% active | Potency, µM (titrated, usually from 46 µM), for inactives: at the highest dose activity change, positive = activation, actives largely listed as activators; note: % of control where 0% means no effect; nearly all actives have a fitted effect of over 60% in size
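Cells (2,000/well) expressing the ELG1-luciferase fusion are dosed by pin tool and kept 16 hr at 37 °C, 5% CO2. Signal comes from ONE-Glo luciferase reagent after 30 min at room temperature.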
SMN2 splice up = enhancers of SMN2 splice variant expression; HEK293 SMN2-luciferase splicing reporter, luminescence, 30-36 h; Potency, µM (doses to about 46.1 µM), without a hit: at the top dose activity change, positive = activation, usual class: activators; AID 1458; 210,000 tested, 2.8% active; note: % of control where 0% means no effect; nearly all actives have a fitted effect of over 55% in size
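HEK293 cells carry an SMN2 […]–luciferase reporter in which exon 7 inclusion puts luciferase in frame. Cells were plated 10-12 h before compound addition, then incubated 30-36 h at 37C. ONE-Glo luminescence was read; sodium butyrate at 4.5 mM final served as control.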
Rab9 prom act = activates the Rab9 promoter. Huh7 Rab9 promoter-luciferase reporter, luminescence, 24 h. Potency, µM (titrated, usually from 9.22 µM), without a hit: at the top dose activation, negative = inhibition, actives largely listed as activators. 320,000 tested, 2.8% active. AID 485297; note: % of control where 0% means no effect; nearly all actives have a fitted effect of over 60% in size
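Huh7 reporter line, Rab9 promoter upstream of luciferase. Compound exposure 24 h at 37 °C in reduced-serum medium with 10% FBS. Read-out: luminescence.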
NPC1 prom act = activates the NPC1 promoter. Huh7 NPC1 promoter luciferase reporter, 24 h. Potency, µM (doses to about 9.22 µM), for the others: top-dose activation, actives largely listed as activators. 320,000 tested, 2.4% active; note: % of control where 0% means no effect; nearly all actives have a fitted effect of over 60% in size
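Stable NPC1-promoter luciferase Huh7 line; cpd (DMSO) 24 h, 37 °C, 5% CO2; Amplite luciferase reagent 10 min RT; luminescence readout. qHTS format.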
FLuc counter = counter-screen for miR-21 project: firefly luciferase inhibitors or activators. P08659. Potency, µM (top dose mostly 57.5 µM), for the others: at the highest dose activity change, negative = inhibition, most hits filed as inhibitors. purified FLuc, Km substrates, luminescence inhibition. 360,000 tested, 6.9% active;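 note: plate controls were vehicle for no effect and reference inhibitor for full effect; nearly all actives have a fitted effect of over 55% in size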
Target sequence (P08659 whole entry, looked up): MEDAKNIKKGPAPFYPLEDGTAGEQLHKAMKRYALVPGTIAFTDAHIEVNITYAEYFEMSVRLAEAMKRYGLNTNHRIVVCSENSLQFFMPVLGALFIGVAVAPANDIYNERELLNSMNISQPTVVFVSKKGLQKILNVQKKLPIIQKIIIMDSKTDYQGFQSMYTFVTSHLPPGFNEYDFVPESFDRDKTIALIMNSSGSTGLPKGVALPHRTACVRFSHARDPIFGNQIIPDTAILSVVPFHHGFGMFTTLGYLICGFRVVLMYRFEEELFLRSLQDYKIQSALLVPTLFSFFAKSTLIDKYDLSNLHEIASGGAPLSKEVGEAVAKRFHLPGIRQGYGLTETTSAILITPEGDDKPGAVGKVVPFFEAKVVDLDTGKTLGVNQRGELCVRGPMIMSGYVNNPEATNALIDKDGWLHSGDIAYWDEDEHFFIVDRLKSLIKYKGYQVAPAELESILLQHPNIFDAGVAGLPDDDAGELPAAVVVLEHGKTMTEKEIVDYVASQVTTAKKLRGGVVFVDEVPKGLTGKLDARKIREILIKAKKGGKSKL
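Purified P. pyralis luciferase (10nM final) with 10uM D-luciferin and 10uM ATP (Km levels) in 50mM Tris acetate pH 7.5, 10mM Mg acetate, 0.01% Tween-20, 0.05% BSA; qHTS 6-point titration, ~60 µM downward; luminescence read.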
* = called active by the depositor; [ ] = another dose, or the depositor's remark. Compounds with a hit are over-represented: about 7.5% of the library has one in this group of screens. Calls come from the whole dose curve; as a rule, active = well fitted curve in the direction sought with a large enough effect; inconclusive = small, poorly fitted or top-dose-only effect, or another doubt; inactive = no such curve, though single readings can be large; an effect the other way counts as inactive or inconclusive. Potency is the fitted concentration of half-maximal effect.

CCOC(=O)N1CCN(C(=O)CSCC(=O)Nc2nc(-c3ccc(-c4ccccc4)cc3)cs2)CC1 was read as ELG1 genotoxic 2.6µM*, SMN2 splice up -2%, Rab9 prom act inconclusive, NPC1 prom act inconclusive and FLuc counter -16%.
For O=C(CSCc1nc2c(nnn2Cc2ccc(F)cc2)c(=O)[nH]1)Nc1cccc(C(F)(F)F)c1 the results were ELG1 genotoxic -2%, SMN2 splice up -2%, Rab9 prom act -7%, NPC1 prom act 1% and FLuc counter -12%.
CC(=C/c1ccc(C(C)C)cc1)/C=N/NC(=O)CSc1ccccn1 was read as ELG1 genotoxic inconclusive, SMN2 splice up 3%[1.84 µM], Rab9 prom act 2.8µM*, NPC1 prom act inconclusive and FLuc counter inconclusive.
For CC1CCC(N2CCN(C(=O)c3ccccc3F)CC2)CC1 (centres undefined) the results were ELG1 genotoxic -22%, Rab9 prom act -4%, NPC1 prom act -4% and FLuc counter 0%.
Screening Cc1csc(NC(=O)CCCc2cccs2)n1 returned ELG1 genotoxic 11%, SMN2 splice up 15%, Rab9 prom act -2%, NPC1 prom act 6% and FLuc counter inconclusive.
Screening Cc1onc(C(=O)NC(C)c2ccccc2)c1[N+](=O)[O-] (centres undefined) returned ELG1 genotoxic 1%, SMN2 splice up -6%, Rab9 prom act 14%, NPC1 prom act -5% and FLuc counter -2%.
Screening N=c1oc2cc(O)ccc2cc1C(=O)Nc1nc2ccccc2s1 returned ELG1 genotoxic 6.5µM*, SMN2 splice up 0%, Rab9 prom act 3.2µM*, NPC1 prom act 4µM* and FLuc counter 0.19µM*.
`Oc1ccc2ccccc2c1/C=N/n1cnnc1` gave ELG1 genotoxic 0%, SMN2 splice up 4%, Rab9 prom act 0%, NPC1 prom act -6% and FLuc counter -1%.
For CCc1ccc(C(=O)Nc2nc(C)cs2)s1 the results were ELG1 genotoxic inconclusive, Rab9 prom act -16%, NPC1 prom act -12% and FLuc counter 0.95µM*.
Screening O=C(c1ccc(Cl)c(Cl)c1)N1CCN(c2ccccn2)CC1 returned ELG1 genotoxic -4%, Rab9 prom act -1%, NPC1 prom act -2% and FLuc counter 0%.
Screening CCN=c1scc(-c2cccs2)n1/N=C/c1cc(OC)ccc1O returned ELG1 genotoxic inconclusive, SMN2 splice up inconclusive, Rab9 prom act inconclusive, NPC1 prom act 2µM* and FLuc counter 2.4µM*.
`O=C(Nc1cccc(-c2cn3ccccc3n2)c1)c1cc2ccccc2oc1=O` gave ELG1 genotoxic 17%, SMN2 splice up inconclusive, Rab9 prom act inconclusive, NPC1 prom act inconclusive and FLuc counter 1.5µM*.
`CCN(CC)C(=O)c1sc(NC(=O)c2c(OC)cccc2OC)c(C#N)c1C` gave ELG1 genotoxic 0%, SMN2 splice up 15%, Rab9 prom act -1%, NPC1 prom act 0% and FLuc counter -16%.
`Cc1nn(-c2ccccc2)c(Cl)c1/C=C1\C(=O)N(C)C(=S)N1C` gave ELG1 genotoxic 0%, SMN2 splice up 9%, Rab9 prom act -2%, NPC1 prom act -8% and FLuc counter -3%.
Screening Nc1nnc(-c2cccnc2)s1 returned ELG1 genotoxic 5%, SMN2 splice up inconclusive, Rab9 prom act 2%, NPC1 prom act 0% and FLuc counter 1%.
Screening Clc1ccc(CSc2ccc(-c3cccs3)nn2)cc1 returned FLuc counter 0%.
For O=C(Cn1ccc(C(F)(F)F)n1)N/N=C/c1ccc2c(c1)OCO2 the results were ELG1 genotoxic inconclusive, Rab9 prom act 6%, NPC1 prom act 23% and FLuc counter 19µM*.
c1ccc(CSc2ccc(-c3cccs3)nn2)nc1 was read as ELG1 genotoxic 17%, SMN2 splice up 16µM*, Rab9 prom act 2.2µM*, NPC1 prom act 3.5µM* and FLuc counter 24µM*.
